Here are results for 18 compounds from ChEMBL document CHEMBL2218924, “A broad activity screen in support of a chemogenomic map for kinase signalling research and drug discovery” (Biochem J, 2013).

The target of experiment [1] is Ribosomal protein S6 kinase alpha-1 (Homo sapiens) (UniProt Q15418). The following applies: at 1 µM.
Experiment [2] shares this target. Particulars: at 10 µM.
The target in experiment [3] is Ribosomal protein S6 kinase alpha-3 (Homo sapiens) (UniProt P51812). The following applies: at 1 µM.
Experiment [4] has the same target. Particulars: at 10 µM.
The target of experiment [5] is Ribosomal protein S6 kinase alpha-2 (Homo sapiens) (UniProt Q15349). The following applies: at 1 µM.
For experiment [6] the target is unchanged. The following applies: at 10 µM.
The target in experiment [7] is Ribosomal protein S6 kinase alpha-6 (Homo sapiens) (UniProt Q9UK32). The following applies: at 1 µM.
For experiment [8] the target is unchanged. The following applies: at 10 µM.
The target of experiment [9] is Mitogen-activated protein kinase 14 (Homo sapiens) (UniProt Q16539). Particulars: at 1 µM.
Experiment [10] shares this target. The following applies: at 10 µM.

Chain of Ribosomal protein S6 kinase alpha-6 (Homo sapiens) (Q9UK32 whole entry): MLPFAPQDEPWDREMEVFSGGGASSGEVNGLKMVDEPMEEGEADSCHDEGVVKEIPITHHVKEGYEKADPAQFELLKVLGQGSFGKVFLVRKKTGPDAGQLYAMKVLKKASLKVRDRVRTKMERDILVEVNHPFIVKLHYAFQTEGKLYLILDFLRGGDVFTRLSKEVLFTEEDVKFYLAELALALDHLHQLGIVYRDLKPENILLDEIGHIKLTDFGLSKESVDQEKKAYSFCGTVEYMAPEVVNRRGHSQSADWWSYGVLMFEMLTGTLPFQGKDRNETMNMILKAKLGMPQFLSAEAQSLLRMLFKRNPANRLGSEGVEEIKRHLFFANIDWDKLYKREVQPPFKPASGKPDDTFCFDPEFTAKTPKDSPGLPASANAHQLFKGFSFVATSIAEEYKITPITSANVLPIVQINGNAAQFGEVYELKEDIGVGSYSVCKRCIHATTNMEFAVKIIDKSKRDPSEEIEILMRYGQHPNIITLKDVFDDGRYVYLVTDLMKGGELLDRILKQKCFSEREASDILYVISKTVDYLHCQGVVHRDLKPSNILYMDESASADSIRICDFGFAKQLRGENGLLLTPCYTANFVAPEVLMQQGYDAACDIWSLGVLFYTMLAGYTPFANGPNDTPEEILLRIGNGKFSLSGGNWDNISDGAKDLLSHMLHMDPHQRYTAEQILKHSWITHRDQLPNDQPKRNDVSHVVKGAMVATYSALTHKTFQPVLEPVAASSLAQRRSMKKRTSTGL
Chain of Ribosomal protein S6 kinase alpha-1 (Homo sapiens) (Q15418 whole entry): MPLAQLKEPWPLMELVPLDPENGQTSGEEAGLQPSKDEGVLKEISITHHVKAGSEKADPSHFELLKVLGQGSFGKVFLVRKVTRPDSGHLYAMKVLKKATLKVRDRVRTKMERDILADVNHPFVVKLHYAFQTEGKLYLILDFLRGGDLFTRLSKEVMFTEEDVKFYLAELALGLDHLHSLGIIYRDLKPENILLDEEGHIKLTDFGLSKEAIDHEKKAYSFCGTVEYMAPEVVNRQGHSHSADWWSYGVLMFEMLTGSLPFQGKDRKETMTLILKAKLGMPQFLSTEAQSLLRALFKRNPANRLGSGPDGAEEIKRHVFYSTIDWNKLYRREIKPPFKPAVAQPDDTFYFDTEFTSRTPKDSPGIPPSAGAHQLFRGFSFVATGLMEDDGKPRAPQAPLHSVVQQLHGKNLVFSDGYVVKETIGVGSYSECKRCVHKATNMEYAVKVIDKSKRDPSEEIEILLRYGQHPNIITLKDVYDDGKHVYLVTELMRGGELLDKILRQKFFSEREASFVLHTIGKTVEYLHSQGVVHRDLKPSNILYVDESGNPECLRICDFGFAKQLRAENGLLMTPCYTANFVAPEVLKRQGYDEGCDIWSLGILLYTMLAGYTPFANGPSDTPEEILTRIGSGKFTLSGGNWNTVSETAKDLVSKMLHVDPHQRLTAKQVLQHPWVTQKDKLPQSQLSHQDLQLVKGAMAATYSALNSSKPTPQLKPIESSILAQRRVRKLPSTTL
Chain of Mitogen-activated protein kinase 14 (Homo sapiens) (Q16539 whole entry): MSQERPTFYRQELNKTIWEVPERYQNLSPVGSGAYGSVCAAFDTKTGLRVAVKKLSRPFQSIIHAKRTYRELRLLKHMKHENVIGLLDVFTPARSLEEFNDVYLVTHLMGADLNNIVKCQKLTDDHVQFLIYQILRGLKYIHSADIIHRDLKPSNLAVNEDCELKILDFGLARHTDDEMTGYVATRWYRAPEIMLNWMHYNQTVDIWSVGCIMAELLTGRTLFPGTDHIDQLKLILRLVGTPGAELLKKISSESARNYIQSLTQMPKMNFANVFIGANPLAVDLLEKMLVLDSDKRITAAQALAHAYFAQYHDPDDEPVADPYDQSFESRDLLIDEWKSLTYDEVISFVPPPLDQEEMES
Chain of Ribosomal protein S6 kinase alpha-2 (Homo sapiens) (Q15349 whole entry): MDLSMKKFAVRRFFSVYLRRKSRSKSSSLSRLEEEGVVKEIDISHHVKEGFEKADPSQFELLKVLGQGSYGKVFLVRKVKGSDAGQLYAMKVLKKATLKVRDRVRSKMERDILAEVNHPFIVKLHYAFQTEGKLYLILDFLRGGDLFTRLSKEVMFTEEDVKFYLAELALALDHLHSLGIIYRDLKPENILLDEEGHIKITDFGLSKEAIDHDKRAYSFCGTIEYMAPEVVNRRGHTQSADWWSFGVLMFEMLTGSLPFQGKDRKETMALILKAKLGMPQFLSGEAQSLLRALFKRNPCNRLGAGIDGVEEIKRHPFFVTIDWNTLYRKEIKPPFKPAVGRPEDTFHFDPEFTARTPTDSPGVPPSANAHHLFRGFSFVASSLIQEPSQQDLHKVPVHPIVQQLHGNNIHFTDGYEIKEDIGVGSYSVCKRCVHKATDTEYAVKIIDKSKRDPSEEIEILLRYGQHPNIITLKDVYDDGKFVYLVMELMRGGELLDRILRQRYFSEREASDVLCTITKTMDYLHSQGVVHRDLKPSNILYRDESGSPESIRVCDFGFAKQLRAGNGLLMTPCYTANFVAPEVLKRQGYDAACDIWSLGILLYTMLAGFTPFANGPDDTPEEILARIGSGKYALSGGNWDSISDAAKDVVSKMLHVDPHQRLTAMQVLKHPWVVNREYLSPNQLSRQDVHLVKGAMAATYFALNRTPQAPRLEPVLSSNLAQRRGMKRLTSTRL
Chain of Ribosomal protein S6 kinase alpha-3 (Homo sapiens) (P51812 whole entry): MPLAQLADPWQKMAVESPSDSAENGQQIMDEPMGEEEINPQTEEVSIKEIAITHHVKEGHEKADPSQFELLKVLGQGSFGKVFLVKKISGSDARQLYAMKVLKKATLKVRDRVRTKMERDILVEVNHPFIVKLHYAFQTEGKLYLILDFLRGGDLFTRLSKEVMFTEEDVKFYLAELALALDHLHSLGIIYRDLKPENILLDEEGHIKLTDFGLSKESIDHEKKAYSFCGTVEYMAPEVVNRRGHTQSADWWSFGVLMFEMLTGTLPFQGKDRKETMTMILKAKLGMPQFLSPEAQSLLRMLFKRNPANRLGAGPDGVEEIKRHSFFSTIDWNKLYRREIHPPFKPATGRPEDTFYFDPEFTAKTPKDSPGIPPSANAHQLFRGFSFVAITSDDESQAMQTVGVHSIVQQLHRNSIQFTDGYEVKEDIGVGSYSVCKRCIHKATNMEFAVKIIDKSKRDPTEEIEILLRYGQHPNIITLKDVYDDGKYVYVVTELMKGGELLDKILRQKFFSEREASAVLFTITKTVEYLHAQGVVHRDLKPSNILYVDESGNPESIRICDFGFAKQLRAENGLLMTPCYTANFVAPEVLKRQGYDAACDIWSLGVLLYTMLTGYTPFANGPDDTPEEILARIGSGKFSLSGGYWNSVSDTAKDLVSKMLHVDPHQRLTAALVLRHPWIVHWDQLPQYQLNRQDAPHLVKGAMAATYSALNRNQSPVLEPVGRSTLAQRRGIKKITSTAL

As to `Cc1cc2ncc(-c3ccccc3)nc2cc1C`, the residual activity in experiment [1] stood at 95%; in [2], 86%; in [3] it was 50%; in experiment [4], 40%; in experiment [5], 110%; in experiment [6], 101%. In addition, the residual activity in experiment [7] stood at 97%; in experiment [8], 100%; in experiment [9], 85%; in experiment [10] it was 82%.

With `Oc1c2ccccc2c2c3c(cccc13)N=N2`, the residual activity in [1] was determined as 86%; in [2], 64%; in [3], 54%; in experiment [4], 32%; in experiment [5], 58%; in [6] it was 22%. The residual activity worked out at 43% in experiment [7], 52% in experiment [8], 96% in experiment [9] and 85% in [10].

As for `CC#CC(=O)Nc1cc2c(Nc3ccc(F)c(Cl)c3)ncnc2cn1`, the residual activity was 113% in [1]; 101% in [2]; 104% in experiment [3]; 107% in [4]; 99% in experiment [5]; 96% in [6]. In addition, the residual activity in experiment [7] is 116%; in experiment [8], 105%; in [9], 91%; in [10], 98%.

In the case of `O=Nc1c(-c2c(O)[nH]c3ccccc23)[nH]c2ccccc12`, the residual activity in [1] came to 40%; in experiment [2] it was 6%; in experiment [3], 50%; in experiment [4], 7%; in [5] it was 19%; in experiment [6], 4%. The residual activity turned out to be 20% in [7], 12% in experiment [8], 94% in experiment [9] and 78% in experiment [10].

Turning to `O=C1Nc2ccc(Br)cc2/C1=C\c1cc2c([nH]1)CCCC2`, the residual activity in experiment [1] was determined as 84%; in experiment [2] it was 81%; in experiment [3] it was 45%; in [4] it was 37%; in [5], 79%; in experiment [6], 76%. Moreover, the values for the residual activity in experiment [7] and in [8] were 79% and 113%, respectively.

As to `COc1ccc(OC)c2c(=S)c3ccccc3[nH]c12`, the residual activity was found to be 116% in [1]; 106% in experiment [2]; 99% in [3]; 107% in [4]; 90% in experiment [5]; 88% in experiment [6]. Besides, the residual activity worked out at 98% in [7], 98% in experiment [8], 88% in [9] and 91% in experiment [10].

As for `COc1ccc(S(=O)(=O)N(CCO)c2ccccc2CN(C)C/C=C/c2ccc(Cl)cc2)cc1`, the residual activity was determined as 119% in [1]; 103% in experiment [2]; 60% in experiment [3]; 61% in [4]; 106% in experiment [5]; 92% in experiment [6]. In addition, the residual activity was 108% in [7], 90% in experiment [8], 93% in experiment [9] and 96% in experiment [10].

Take `O=C1c2ccccc2-[n+]2ccc3c([nH]c4ccccc43)c21`: the residual activity in experiment [1] came out at 97%; in experiment [2] it was 116%; in [3], 55%; in experiment [4], 50%; in [5] it was 101%; in [6], 90%. The residual activity in experiment [7] was 95%; in [8], 102%; in experiment [9] it was 87%; in [10], 85%.

For the compound `N#CCCc1ccc2c(c1)-c1[nH]c3ccc([N+](=O)[O-])cc3c1CC(=O)N2`, the residual activity in experiment [1] was found to be 45%; in experiment [2] it was 24%; in experiment [3], 9%; in [4], 3%; in experiment [5] it was 8%; in experiment [6], 1%. The values for the residual activity in [7] and in experiment [8] were 16% and 5%, respectively.

Regarding `Cn1cc(/C=C2\C(=O)Nc3ccc(S(N)(=O)=O)cc32)c2ccccc21`, the residual activity in experiment [1] was 9%; in [2] it was 6%; in experiment [3], 9%; in experiment [4], 1%; in experiment [5], 4%; in experiment [6], 0%. The residual activity in [7] was found to be 21%; in experiment [8] it was 10%; in experiment [9], 94%; in experiment [10], 96%.

In the case of `O=[N+]([O-])c1ccc(-c2nc(-c3ccc(F)cc3)c(-c3ccncc3)[nH]2)cc1`, the residual activity in [1] turned out to be 101%; in experiment [2], 104%; in experiment [3], 60%; in [4], 62%; in experiment [5] it was 103%; in experiment [6], 97%. Moreover, the residual activity in experiment [7] was 91%; in [8] it was 83%; in experiment [9], 1%; in experiment [10] it was 2%.

`Nc1ccc2ncnc(NCCc3ccc(Oc4ccccc4)cc3)c2c1`: the residual activity in experiment [1] worked out at 58%; in experiment [2], 41%; in [3], 49%; in [4], 45%; in [5], 89%; in [6], 65%. For the same compound, the residual activity in experiment [7] is 66%; in [8], 77%; in experiment [9], 90%; in experiment [10], 91%.

`O=C(Nc1cccc(Nc2nccc(Nc3cccc(C(F)(F)F)c3)n2)c1)C1CC1`: the residual activity in [1] was 78%; in experiment [2] it was 36%; in experiment [3], 45%; in [4], 27%; in [5] it was 106%; in experiment [6], 62%. Moreover, the residual activity was found to be 96% in experiment [7], 128% in [8], 79% in experiment [9] and 59% in [10].

Take `Oc1n[nH]c2nnc(-c3c(-c4ccccc4)nn4ccccc34)cc12`: the residual activity in experiment [1] was 114%; in [2], 111%; in [3] it was 96%; in experiment [4], 86%; in experiment [5], 90%; in experiment [6] it was 78%. Further, the residual activity was found to be 91% in [7], 106% in [8], 93% in experiment [9] and 85% in [10].

Consider `O=C1NC(=O)c2c1c1c3ccccc3[nH]c1c1[nH]c3cc(Br)ccc3c21`, for which the residual activity in experiment [1] worked out at 63%; in experiment [2], 49%; in experiment [3] it was 49%; in experiment [4], 43%; in experiment [5], 44%; in [6] it was 32%. In addition, the residual activity was 83% in experiment [7], 82% in [8], 93% in experiment [9] and 85% in experiment [10].

In the case of `CCOc1cc2ncnc(Nc3cccc(Br)c3)c2cc1OCC`, the residual activity in experiment [1] was 100%; in [2], 72%; in [3], 102%; in experiment [4], 40%; in [5], 90%; in experiment [6], 48%. The residual activity is 92% in experiment [7], 46% in [8], 57% in experiment [9] and 13% in experiment [10].

In the case of `CO[C@@H]1[C@H](N(C)C(=O)c2ccccc2)C[C@H]2O[C@]1(C)n1c3ccccc3c3c4c(c5c6ccccc6n2c5c31)C(=O)NC4`, the residual activity in experiment [1] was 0%; in experiment [2] it was 1%; in [3] it was 1%; in experiment [4], 0%; in experiment [5] it was 1%; in experiment [6], 0%. Besides, the residual activity in experiment [7] is 0%; in experiment [8] it was 3%; in [9], 71%; in experiment [10], 78%.

With `CC(C)n1cnc2/c(=N/c3cccc(Cl)c3)nc(NCCO)[nH]c21`, the residual activity in experiment [1] amounted to 50%; in [2], 22%; in [3], 15%; in [4], 6%; in [5], 6%; in experiment [6] it was 2%. The residual activity in [7] came to 34%; in experiment [8], 21%; in [9], 84%; in experiment [10], 74%.
